The panel holds about 83,000 compounds, 20% with a hit somewhere; the sample as a whole holds those more often.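 Negative percent growth values reflect cell death: -40 means 40% of the cells present at the start died, and -100 means all died.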 Values without a mark were called inactive. The calls were made as follows: active = growth percent below 10; inactive = the rest.
What follows are compounds tested on MDA-MB-468 breast (assay: NCI-60 one-dose screen, 48 h (100 = growth as untreated, 0 = no growth, -100 = all killed)). Conditions: 10 µM unless noted.
For `CCCCNC(=O)Oc1ccc(/C(=C(/C)Cc2ccc(OC)cc2)c2ccc(OCCN(CC)CC)cc2)cc1`, the growth was 76.3%.
In the case of `CCOC(=O)c1cc(C(=O)c2ccc(OC)c(OC)c2)n2c1ccc1ccc3cccnc3c12`, the growth is reported as 38.5%.
Work on `CCN(CCCNc1cc2c(c(N)c1S(=O)(=O)O)C(=O)c1ccccc1C2=O)c1ccccc1` yielded a growth of 89%.

From PubChem BioAssay (NCI)
